Experiment [1] deals with DNA repair nuclease/redox regulator APEX1 (Homo sapiens) (UniProt P27695). The experiment is described as follows: qHTS Validation Assay for Inhibitors of the Human Apurinic/apyrimidinic Endonuclease 1 (APE1) (AID 1705; further: potency means the concentration at half of the fitted maximal effect). The essentials: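 Substrate: 50 nM final fluorophore/quencher THF-abasic duplex. Enzyme preincubated with compounds 15 min, RT. Progress derived from fluorescence difference, third minus first kinetic read.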
Sequence of DNA repair nuclease/redox regulator APEX1 (Homo sapiens) (P27695 whole entry, looked up): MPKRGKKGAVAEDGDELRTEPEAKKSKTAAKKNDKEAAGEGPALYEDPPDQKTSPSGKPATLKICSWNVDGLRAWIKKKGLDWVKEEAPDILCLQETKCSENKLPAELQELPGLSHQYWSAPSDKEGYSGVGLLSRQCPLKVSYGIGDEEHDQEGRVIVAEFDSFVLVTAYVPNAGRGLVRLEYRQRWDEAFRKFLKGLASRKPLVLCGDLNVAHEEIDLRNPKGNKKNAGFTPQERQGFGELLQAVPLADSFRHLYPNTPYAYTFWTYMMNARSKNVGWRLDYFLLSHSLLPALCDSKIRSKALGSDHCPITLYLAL
(In general: Quantitative high-throughput screening tests each substance at several concentrations.)

A short description of experiment [2]: Counterscreen for APE1 Inhibitors: Fluorescent Dye Displacement Validation Assay (AID 1707). The gist of the method: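 Thiazole Orange displacement from dsDNA: 250 nM ThO with 50 nM TAMRA-labelled abasic-site (tetrahydrofuran) duplex in 50 mM Tris-HCl pH7.5, 50mM NaCl, 2 mM MgCl2, 0.01% Tween-20. Loss of endpoint fluorescence (ex 480 nm, em 540 nm) flags DNA binders.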
(In general: A counterscreen serves to expose hits that act by an unwanted route or on another target.)

For experiment [3], the target named is Endonuclease 4 (Escherichia coli (strain K12)) (UniProt P0A6C1). Description: Counterscreen for APE1 Inhibitors: qHTS Validation Assay for Inhibitors of Endonuclease IV (AID 1708). Further: potency means the concentration at half of the fitted maximal effect. The gist of the method: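 Cleavage of a quenched abasic-site DNA duplex (50 nM, 5'-TAMRA, 3'-BHQ-2) by 2 nM enzyme is followed as fluorescence increase. Compounds are preincubated with enzyme 15 min at room temperature before substrate addition.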

A short description of experiment [4]: qHTS for differential inhibitors of proliferation of Plasmodium falciparum line GB4 (AID 1816).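 Further: parasite growth measured after 72 h incubation.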 Further: potency means the concentration at half of the fitted maximal effect. The following applies: Potency: Plasmodium falciparum GB4 proliferation inhibition.
Experiment [5] can be described thus: qHTS for differential inhibitors of proliferation of Plasmodium falciparum line 3D7 (AID 1876). Further: potency means the concentration at half of the fitted maximal effect.
The nature of experiment [6]: qHTS for differential inhibitors of proliferation of Plasmodium falciparum line D10 (AID 1877).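 Further: parasites grown with compound for 72 h before DNA staining.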 Further: potency means the concentration at half of the fitted maximal effect.
Experiment [7] can be described thus: qHTS for differential inhibitors of proliferation of Plasmodium falciparum line Dd2 (AID 1882). Further: nearly all actives have a fitted effect of over 65% in size. Further: potency means the concentration at half of the fitted maximal effect. As to conditions: Potency: Plasmodium falciparum Dd2 proliferation inhibition. The essentials:
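SYBR Green I DNA fluorescence read-out, ex 485/em 535 nm. Signals were normalized to 0.29 uM artemisinin and DMSO wells, then corrected using vehicle-only plates flanking each stack. Parasite growth ran 72 h in erythrocytes before lysis.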

A short description of experiment [8]: qHTS for differential inhibitors of proliferation of Plasmodium falciparum line W2 (AID 1883).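 Further: parasites grown with compound for 72 h before lysis and staining.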 Further: potency means the concentration at half of the fitted maximal effect. As to conditions: Potency: Plasmodium falciparum W2 proliferation inhibition.
The nature of experiment [9]: qHTS for differential inhibitors of proliferation of Plasmodium falciparum line HB3 (AID 1886).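 Further: parasites grown with compound for 72 h before SYBR Green readout.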 Further: potency means the concentration at half of the fitted maximal effect. As to conditions: Potency: Plasmodium falciparum HB3 proliferation inhibition.
A short description of experiment [10]: qHTS Assay for Modulators of Human Peripheral Myelin Protein 22 (PMP22) Expression/Activity (AID 1967; active means well fitted curve in the direction sought with a large enough effect in the signal ratio; the % refers to the signal ratio). The essentials:
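Engineered MSC80 cells, Pmp22-promoter green and EF-alpha red luciferase reporters; 24h compound treatment at 37 °C. Concentration-response fits on green, red and ratio signals, each overlap-corrected, with %Activity normalized to untreated wells.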

The target of experiment [11] is Ferritin light chain (Equus caballus) (UniProt P02791). The experiment is described as follows: qHTS Validation Assay for Identification of Novel General Anesthetics (AID 2323). Further: series mostly up to about 77 µM. The gist of the method: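 Normalized fluorescence response, scaled between free 1-AMA and 1-AMA/apoferritin complex, fitted to a four-parameter Hill equation for concentration-effect values. Binding mix: 10 uM horse-spleen apoferritin, 50% saturated 1-AMA in PBS; read 380/535 nm after 10 min.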
Sequence of Ferritin light chain (Equus caballus) (P02791 2-175 limits assumed): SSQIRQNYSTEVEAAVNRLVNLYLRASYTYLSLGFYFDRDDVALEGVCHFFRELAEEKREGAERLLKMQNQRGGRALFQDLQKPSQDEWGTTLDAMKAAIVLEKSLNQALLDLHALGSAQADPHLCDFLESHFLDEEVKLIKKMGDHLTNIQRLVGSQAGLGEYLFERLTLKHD

For experiment [12], the target named is ATP-dependent DNA helicase Q1 (Homo sapiens) (UniProt P46063). Description: qHTS Validation Assay for Inhibitors of RecQ-Like Dna Helicase 1 (RECQ1) (AID 2353). The gist of the method: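 50 nM RECQ1T1 preincubated 15 min with compound in Tris pH 8.0 buffer with MgCl2, DTT, Tween-20 and 2.5 ug/ml poly(dI-dC); started with 200 nM TAMRA/BHQ-2 forked duplex and 2 mM ATP. Unwinding read as fluorescence (525/598 nm), two reads 2 h apart.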
Sequence of ATP-dependent DNA helicase Q1 (Homo sapiens) (P46063 whole entry, looked up): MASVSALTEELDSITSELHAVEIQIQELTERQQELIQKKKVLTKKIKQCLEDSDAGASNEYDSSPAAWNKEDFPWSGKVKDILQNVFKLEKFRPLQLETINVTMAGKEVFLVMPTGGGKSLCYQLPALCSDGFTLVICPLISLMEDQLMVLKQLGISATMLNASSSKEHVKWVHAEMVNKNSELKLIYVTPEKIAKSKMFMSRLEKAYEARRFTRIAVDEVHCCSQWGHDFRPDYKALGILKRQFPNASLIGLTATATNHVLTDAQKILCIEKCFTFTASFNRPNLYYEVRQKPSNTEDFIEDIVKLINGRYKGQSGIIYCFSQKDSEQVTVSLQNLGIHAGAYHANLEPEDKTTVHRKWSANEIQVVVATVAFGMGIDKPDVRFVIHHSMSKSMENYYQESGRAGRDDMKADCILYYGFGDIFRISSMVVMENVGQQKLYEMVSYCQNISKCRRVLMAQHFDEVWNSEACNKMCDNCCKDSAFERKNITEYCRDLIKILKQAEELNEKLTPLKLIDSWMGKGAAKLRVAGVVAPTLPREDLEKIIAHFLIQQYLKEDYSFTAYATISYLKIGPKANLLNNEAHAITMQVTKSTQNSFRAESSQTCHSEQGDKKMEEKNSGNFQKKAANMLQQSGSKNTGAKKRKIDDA

Experiment [13] in a line: Cytometric Cell-Based qHTS for Inhibitors of the mTORC1 Signaling Pathway in MEF (Tsc2-/-, p53-/-) Cells (AID 2660).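 Further: percent of cells above a phospho-rpS6 to PI ratio cutoff in each well; series mostly up to about 38 µM.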 The essentials:
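Readout: Alexa-488 phospho-rpS6 (Ser235/236) intensity divided by PI intensity, thresholded against 7.5 nM rapamycin wells and reported as % positive cells. PI cell count served as the viability measure. Compound exposure was 24 hrs at 37 degree Celsius.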

Experiment [14] can be described thus: High Content Imaging Cell-Based qHTS for Inhibitors of the mTORC1 Signaling Pathway in MEF (Tsc2-/-, p53-/-) Cells (AID 2666).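 Further: percent of cells scored positive for phospho-rpS6 Ser235/236 immunostaining by imaging.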 The gist of the method:
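Phospho-rpS6 (Ser235/236) immunofluorescence, normalized and scored as % positive cells using rapamycin and DMSO controls, was read in empty-vector Tsc2-/-, p53-/- MEFs after 24 h compound exposure at 37 C; propidium iodide counted cells.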

The nature of experiment [15]: High Content Imaging Cell-Based qHTS for Inhibitors of the mTORC1 Signaling Pathway in MEF Cells (AID 2667).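 Further: Tsc2-/- p53-/- MEFs stably re-expressing wild-type Tsc2 exposed 24 h; series mostly up to about 38 µM.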 The essentials: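 WT MEFs (Tsc2-/-, p53-/- re-expressing Tsc2), in DMEM + 10% FBS, were treated with compound for 24 h at 37 C. Cells were then fixed and stained for phospho-rpS6 Ser235/236 with propidium iodide as cell count. Values are % positive cells, with thresholds set against rapamycin-treated cells.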

Experiment [16] can be described thus: qHTS for differential inhibitors of proliferation of Plasmodium falciparum line 7G8 (AID 1815).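 Further: parasite growth measured after three days of incubation.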 Further: potency means the concentration at half of the fitted maximal effect.
The target in experiment [17] is RecQ-like DNA helicase BLM (Homo sapiens) (UniProt P54132). The experiment is described as follows: qHTS Validation Assay for Inhibitors of Bloom's syndrome helicase (BLM) (AID 2364). Further: potency means the concentration at half of the fitted maximal effect. The gist of the method: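 50 nM BLM preincubated 15 min at room temperature with compound in pH 8.0 Tris buffer containing 2.5 ug/ml poly(dI-dC); started with 200 nM TAMRA/BHQ-2 forked duplex and 2 mM ATP (final). Unwinding read as TAMRA fluorescence increase, two reads 2 h apart.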
Sequence of RecQ-like DNA helicase BLM (Homo sapiens) (P54132 whole entry, looked up): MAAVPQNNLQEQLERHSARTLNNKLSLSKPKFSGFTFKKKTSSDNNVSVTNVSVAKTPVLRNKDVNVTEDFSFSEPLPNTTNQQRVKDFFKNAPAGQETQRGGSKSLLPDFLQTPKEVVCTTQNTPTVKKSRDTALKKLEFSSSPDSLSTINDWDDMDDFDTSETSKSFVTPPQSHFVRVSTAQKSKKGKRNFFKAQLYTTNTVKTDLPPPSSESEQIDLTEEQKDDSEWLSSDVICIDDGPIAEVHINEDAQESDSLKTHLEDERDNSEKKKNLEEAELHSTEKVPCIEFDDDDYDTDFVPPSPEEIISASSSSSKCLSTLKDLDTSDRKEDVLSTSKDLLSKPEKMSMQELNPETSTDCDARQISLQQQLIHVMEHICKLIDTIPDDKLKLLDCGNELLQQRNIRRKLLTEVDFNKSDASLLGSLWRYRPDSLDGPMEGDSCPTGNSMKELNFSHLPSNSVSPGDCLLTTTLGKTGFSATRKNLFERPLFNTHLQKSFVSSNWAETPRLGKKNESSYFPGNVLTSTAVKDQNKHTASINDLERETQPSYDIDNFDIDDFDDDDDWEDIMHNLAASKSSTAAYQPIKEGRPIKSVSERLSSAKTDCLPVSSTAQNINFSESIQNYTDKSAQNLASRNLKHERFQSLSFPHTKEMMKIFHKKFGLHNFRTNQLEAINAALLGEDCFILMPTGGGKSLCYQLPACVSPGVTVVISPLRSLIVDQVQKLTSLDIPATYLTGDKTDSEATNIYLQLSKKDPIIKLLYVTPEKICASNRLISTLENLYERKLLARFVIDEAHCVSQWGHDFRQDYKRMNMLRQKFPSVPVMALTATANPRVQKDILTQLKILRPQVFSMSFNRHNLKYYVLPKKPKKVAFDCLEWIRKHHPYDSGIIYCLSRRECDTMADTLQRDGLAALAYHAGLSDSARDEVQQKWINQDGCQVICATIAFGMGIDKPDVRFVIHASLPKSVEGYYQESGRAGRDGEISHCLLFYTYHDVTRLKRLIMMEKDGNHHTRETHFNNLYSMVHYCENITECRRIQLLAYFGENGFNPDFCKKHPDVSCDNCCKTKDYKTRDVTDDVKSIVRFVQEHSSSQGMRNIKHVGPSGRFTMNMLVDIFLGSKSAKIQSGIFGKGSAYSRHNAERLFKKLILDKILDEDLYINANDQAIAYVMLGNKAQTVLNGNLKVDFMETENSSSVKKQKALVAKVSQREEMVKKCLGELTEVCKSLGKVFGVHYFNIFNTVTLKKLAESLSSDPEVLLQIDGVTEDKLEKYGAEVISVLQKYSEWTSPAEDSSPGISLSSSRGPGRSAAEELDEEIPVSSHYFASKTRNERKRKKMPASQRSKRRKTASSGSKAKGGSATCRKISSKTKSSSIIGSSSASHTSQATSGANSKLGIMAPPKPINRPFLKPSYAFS

Results filed as inconclusive are left out. Activity calls are given as the source filed them. Unless noted, the call rests on the fitted dose curve; in most records, active means well fitted curve in the direction sought with a large enough effect; inconclusive means small, poorly fitted or top-dose-only effect, or another doubt; inactive means no such curve, though single readings can be large; an effect the other way counts as inactive or inconclusive.

As to `OCC1O[C@H](O)C(Cl)C(O)C1O` (stereo partly specified), the Potency entry in experiment [1], in experiment [2], in experiment [3], in experiment [4], in [5] and in experiment [6] was “inactive” in each case. Further, the Potency entry in experiment [7], in experiment [8], in [9], in experiment [11], in experiment [12] and in [14] was “inactive” throughout. Besides, the Potency result in [15] is “inactive”. Moreover, the compound was classed as inactive in [10] and in [13].
For the compound `O=C(Nc1cccc(C(=O)Nc2ccc(S(=O)(=O)O)c3cc(S(=O)(=O)O)cc(S(=O)(=O)O)c23)c1)Nc1cccc(C(=O)Nc2ccc(S(=O)(=O)O)c3cc(S(=O)(=O)O)cc(S(=O)(=O)O)c23)c1`, the Potency is 10 µM (active) in experiment [1] and 8.91 µM (active) in experiment [3]. Moreover, the Potency entry in experiment [2], in experiment [16], in experiment [4], in experiment [5], in experiment [6] and in experiment [7] was “inactive” in each case. Moreover, the Potency entry in experiment [8], in experiment [9], in experiment [11], in experiment [17], in experiment [14] and in experiment [15] was “inactive” throughout. Also, in experiment [13], the outcome was inactive.
In the case of `CC(C)NCC(O)COc1cccc2ccccc12` (stereo unspecified), the Potency entry in experiment [1], in [2], in experiment [3], in experiment [11], in experiment [12] and in [17] was “inactive” in each case. The Potency entry in experiment [14] and in experiment [15] was “inactive” in each case. Further, the Potency in experiment [16] is 4.47 µM (active); in experiment [4] it was 2.51 µM (active); in experiment [6] it was 11.2 µM (active); in experiment [7], 8.91 µM (active); in [8], 2.82 µM (active); in [9], 12.6 µM (active). Further, the outcome in experiment [13] was inactive.
Turning to `CC(C)(C)NCC(O)COc1nsnc1N1CCOCC1` (stereo unspecified), the Potency entry in [1], in experiment [2], in experiment [3], in experiment [5], in [6] and in [7] was “inactive” in each case. For the same compound, the Potency entry in experiment [9], in [11] and in [12] was “inactive” throughout. The compound was called inactive in experiment [10].
Turning to `COc1ccccc1CNCCCCCCNCCCCCCCCNCCCCCCNCc1ccccc1OC`, the Potency entry in experiment [1], in experiment [2], in experiment [3], in experiment [11], in experiment [14] and in experiment [15] was “inactive” throughout. Besides, the Potency in experiment [16] is 1.41 µM (active); in experiment [4], 2.24 µM (active); in experiment [5], 0.891 µM (active); in experiment [6] it was 2.24 µM (active); in experiment [7], 4.47 µM (active); in [8], 1 µM (active). In addition, the values for the Potency in experiment [9] and in experiment [17] were 2 µM (active) and 17.8 µM (active), respectively. Also, the call in experiment [13] was inactive.
For `Fc1cccc(/C=N/N=C/c2cccc(F)c2)c1`, the Potency entry in experiment [1], in experiment [2], in experiment [3], in experiment [16], in experiment [4] and in experiment [6] was “inactive” in each case. Moreover, the Potency entry in experiment [7], in experiment [9], in [11], in experiment [12], in [14] and in experiment [15] was “inactive” throughout. Besides, the compound was classed as inactive in [13].
Consider `O=S(=O)(c1cccc2c(I)cccc12)N1CCCNCC1`, for which the Potency result in [1], in experiment [2], in experiment [3], in experiment [16], in experiment [5] and in experiment [6] was “inactive” each time. The Potency entry in experiment [9], in experiment [11], in experiment [12], in experiment [17] and in experiment [14] was “inactive” in each case. The Potency in experiment [8] was 7.08 µM (active). Moreover, the outcome in experiment [13] was inactive.
For `CCCCCCCCCCCCCCCCCCNC(=O)OCC(COP(=O)([O-])OCC[n+]1ccsc1)OC` (stereo unspecified), the Potency entry in experiment [1], in [2], in [3], in experiment [6], in experiment [7] and in experiment [12] was “inactive” in each case. For the same compound, in experiment [15], the Potency entry is “inactive”. Besides, the Potency in experiment [4] and in [9] was 11.2 µM (active) in each case. Further, in experiment [10], the call was inactive.

Source of the values: PubChem BioAssay (NCATS).
